{"source": "the supplement of paper PMC8728848", "test_in_all_cases": "glycan array binding signal (z-score within array); higher = stronger binding", "conditions_in_all_cases": "glycan notation: IUPAC condensed, linker removed", "key": {"[1]": {"biological_target": "Fuc(a1-2)Gal(b1-3)GalNAc(b1-3)Gal(a1-4)Gal(b1-4)Glc", "procedure,_shortened": "(§1)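 Arrays were curated from the Consortium for Functional Glycomics database, 3228 in total, and kept only where the protein sequence was available. Binding is expressed as a within-array Z-score. This score was averaged across arrays of the same protein sequence at different concentrations or buffers and across linkers, and negative values can be read as non-binding.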"}, "[2]": {"biological_target": "Fuc(a1-2)Gal(b1-3)GlcNAc(b1-3)[Neu5Ac(a2-6)Gal(b1-4)GlcNAc(b1-6)]Gal(b1-4)Glc", "procedure,_shortened": "as §1"}, "[3]": {"biological_target": "Fuc(a1-2)Gal(b1-4)GlcNAc(b1-2)Man(a1-3)[Fuc(a1-2)Gal(b1-4)GlcNAc(b1-2)Man(a1-6)]Man(b1-4)GlcNAc(b1-4)GlcNAc", "procedure,_shortened": "as §1"}, "[4]": {"biological_target": "Fuc(a1-2)[Gal(a1-3)]Gal(b1-4)GlcNAc", "procedure,_shortened": "as §1"}, "[5]": {"biological_target": "Fuc(a1-2)[Gal(a1-3)]Gal(b1-4)GlcNAc(b1-2)Man(a1-3)[Fuc(a1-2)[Gal(a1-3)]Gal(b1-4)GlcNAc(b1-2)Man(a1-6)]Man(b1-4)GlcNAc(b1-4)GlcNAc", "procedure,_shortened": "as §1"}, "[6]": {"biological_target": "Fuc(a1-2)[Gal(a1-3)]Gal(b1-4)GlcNAc(b1-2)Man(a1-3)[Fuc(a1-2)[Gal(a1-3)]Gal(b1-4)GlcNAc(b1-2)Man(a1-6)]Man(b1-4)GlcNAc(b1-4)[Fuc(a1-6)]GlcNAc", "procedure,_shortened": "as §1"}, "[7]": {"biological_target": "Fuc(a1-2)[GalNAc(a1-3)]Gal", "procedure,_shortened": "as §1"}, "[8]": {"biological_target": "Fuc(a1-2)[GalNAc(a1-3)]Gal(b1-3)GlcNAc(b1-2)Man(a1-3)[Fuc(a1-2)[GalNAc(a1-3)]Gal(b1-3)GlcNAc(b1-2)Man(a1-6)]Man(b1-4)GlcNAc(b1-4)GlcNAc", "procedure,_shortened": "as §1"}, "[9]": {"biological_target": "Fuc(a1-2)[GalNAc(a1-3)]Gal(b1-3)GlcNAc(b1-2)Man(a1-3)[Fuc(a1-2)[GalNAc(a1-3)]Gal(b1-3)GlcNAc(b1-2)Man(a1-6)]Man(b1-4)GlcNAc(b1-4)[Fuc(a1-6)]GlcNAc", "procedure,_shortened": "as §1"}, "[10]": {"biological_target": "Fuc(a1-2)[GalNAc(a1-3)]Gal(b1-4)GlcNAc(b1-2)Man(a1-3)[Fuc(a1-2)[GalNAc(a1-3)]Gal(b1-4)GlcNAc(b1-2)Man(a1-6)]Man(b1-4)GlcNAc(b1-4)GlcNAc", "procedure,_shortened": "as §1"}, "[11]": {"biological_target": "Fuc(a1-2)[GalNAc(b1-3)]Gal", "procedure,_shortened": "as §1"}, "[12]": {"biological_target": "Fuc(a1-3)[Gal(b1-4)]GlcNAc", "procedure,_shortened": "as §1"}, "[13]": {"biological_target": "Fuc(a1-3)[Gal(b1-4)]GlcNAc(b1-2)Man(a1-3)[Fuc(a1-3)[Gal(b1-4)]GlcNAc(b1-2)Man(a1-6)]Man(b1-4)GlcNAc(b1-4)GlcNAc", "procedure,_shortened": "as §1"}, "[14]": {"biological_target": "Fuc(a1-3)[Gal(b1-4)]GlcNAc(b1-3)Gal(b1-3)[Fuc(a1-4)]GlcNAc", "procedure,_shortened": "as §1"}, "[15]": {"biological_target": "Gal(a1-4)Gal(b1-4)GlcNAc", "procedure,_shortened": "as §1"}, "[16]": {"biological_target": "Gal(b1-3)GlcNAc", "procedure,_shortened": "as §1"}, "[17]": {"biological_target": "Gal(b1-3)GlcNAc(b1-2)Man(a1-3)[GlcNAc(b1-4)][Gal(b1-3)GlcNAc(b1-2)Man(a1-6)]Man(b1-4)GlcNAc(b1-4)GlcNAc", "procedure,_shortened": "as §1"}, "[18]": {"biological_target": "Gal(b1-3)GlcNAc(b1-3)Gal(b1-3)GlcNAc", "procedure,_shortened": "as §1"}, "[19]": {"biological_target": "Gal(b1-3)GlcNAc(b1-3)Gal(b1-4)GlcNAc(b1-2)[Gal(b1-3)GlcNAc(b1-3)Gal(b1-4)GlcNAc(b1-6)]Man(a1-6)[Gal(b1-3)GlcNAc(b1-3)Gal(b1-4)GlcNAc(b1-2)Man(a1-3)]Man(b1-4)GlcNAc(b1-4)[Fuc(a1-6)]GlcNAc", "procedure,_shortened": "as §1"}, "[20]": {"biological_target": "Gal(b1-3)GlcNAc(b1-3)Gal(b1-4)GlcNAc(b1-6)[Gal(b1-3)GlcNAc(b1-3)]Gal(b1-4)Glc", "procedure,_shortened": "as §1"}, "[21]": {"biological_target": "Gal(b1-3)GlcNAc(b1-3)Gal(b1-4)[Fuc(a1-3)]GlcNAc(b1-6)[Gal(b1-3)GlcNAc(b1-3)]Gal(b1-4)Glc", "procedure,_shortened": "as §1"}, "[22]": {"biological_target": "Gal(b1-3)[Fuc(a1-4)]GlcNAc(b1-6)GalNAc", "procedure,_shortened": "as §1"}, "[23]": {"biological_target": "Gal(b1-4)GlcNAc(b1-2)Man", "procedure,_shortened": "as §1"}, "[24]": {"biological_target": "Gal(b1-4)GlcNAc(b1-3)Gal(b1-4)GlcNAc(b1-3)Gal(b1-4)GlcNAc(b1-2)[Gal(b1-4)GlcNAc(b1-3)Gal(b1-4)GlcNAc(b1-3)Gal(b1-4)GlcNAc(b1-6)]Man(a1-6)[Gal(b1-4)GlcNAc(b1-3)Gal(b1-4)GlcNAc(b1-3)Gal(b1-4)GlcNAc(b1-2)Man(a1-3)]Man(b1-4)GlcNAc(b1-4)[Fuc(a1-6)]GlcNAc", "procedure,_shortened": "as §1"}, "[25]": {"biological_target": "Gal(b1-4)GlcNAc(b1-3)Gal(b1-4)GlcNAc(b1-3)Gal(b1-4)GlcNAc(b1-3)Gal(b1-4)GlcNAc(b1-2)[Gal(b1-4)GlcNAc(b1-3)Gal(b1-4)GlcNAc(b1-3)Gal(b1-4)GlcNAc(b1-3)Gal(b1-4)GlcNAc(b1-6)]Man(a1-6)[Gal(b1-4)GlcNAc(b1-3)Gal(b1-4)GlcNAc(b1-3)Gal(b1-4)GlcNAc(b1-3)Gal(b1-4)GlcNAc(b1-2)Man(a1-3)]Man(b1-4)GlcNAc(b1-4)[Fuc(a1-6)]GlcNAc", "procedure,_shortened": "as §1"}, "[26]": {"biological_target": "Gal(b1-4)GlcNAc(b1-3)Gal(b1-4)GlcNAc(b1-3)Gal(b1-4)GlcNAc(b1-3)Gal(b1-4)GlcNAc(b1-3)Gal(b1-4)GlcNAc(b1-2)[Gal(b1-4)GlcNAc(b1-3)Gal(b1-4)GlcNAc(b1-3)Gal(b1-4)GlcNAc(b1-3)Gal(b1-4)GlcNAc(b1-3)Gal(b1-4)GlcNAc(b1-6)]Man(a1-6)[Gal(b1-4)GlcNAc(b1-3)Gal(b1-4)GlcNAc(b1-3)Gal(b1-4)GlcNAc(b1-3)Gal(b1-4)GlcNAc(b1-3)Gal(b1-4)GlcNAc(b1-2)Man(a1-3)]Man(b1-4)GlcNAc(b1-4)[Fuc(a1-6)]GlcNAc", "procedure,_shortened": "as §1"}, "[27]": {"biological_target": "Gal(b1-4)GlcNAc(b1-3)Gal(b1-4)[Fuc(a1-3)]GlcNAc(b1-3)Gal(b1-4)[Fuc(a1-3)]GlcNAc", "procedure,_shortened": "as §1"}, "[28]": {"biological_target": "Gal(b1-4)GlcNAc(b1-3)[Gal(b1-4)GlcNAc(b1-6)]Gal(b1-4)GlcNAc", "procedure,_shortened": "as §1"}, "[29]": {"biological_target": "Gal(b1-4)GlcNAc(b1-6)GalNAc", "procedure,_shortened": "as §1"}, "[30]": {"biological_target": "Gal(b1-4)GlcNAc(b1-6)[Gal(b1-3)]GalNAc", "procedure,_shortened": "as §1"}}, "note": "Many of the other results were omitted from the sample, so the strongest signals are more common in it than they were."}
{"binder": "PX9937F-bfa-516-16-516 (Bacteroides fragilis) (protein) LDIDPTSSIADSNYWKTEAQFSTFNVGLHALLRECSFNFFLLGEPRADIYGDVPFGGEATQGMERLPFNTINKENTGISNFAGMYKVINQINLMIAKTKETTVLSEAGKNYYLGEAYGMRAYLYFHLLRSWGDVILYLDYTNGASLDLSNLSKAASPAEEVMKQIKEDITASEKGFGSDYSFKYGRYYWSMAATQMLKGEVYLWSGRQMGGGTADYTTAKTALQSIVSNANVSLQDDFSKVFAYNNKDNSEIIFSIRNAKDEYNMWDDRFRQNLVPQQAYMTSTYCNKEGVSFKDLPEGQLNGLIRLQIRYDLYNKAFRDGDTRKDASMTAVYQKQQDGTVKYIAPFCNKYQGVLLDGASQRSFLNDYPIYRYADCLLLLAEAKALLGEDPTAEINQVRERAYGKEFFEANKATLAYPNDKGDFYTDNKYMSGDEDPLEAILKERMREFMFEGKRWYDLRLLGADYVTKRTSAVATRLLWPINESVLTDNPALKQTPGYQN", "values": [{"measurement": "glycan array binding signal (z-score)", "setting": "[1]", "value": 0.493}, {"measurement": "glycan array binding signal (z-score)", "setting": "[2]", "value": -0.097}, {"measurement": "glycan array binding signal (z-score)", "setting": "[3]", "value": -0.256}, {"measurement": "glycan array binding signal (z-score)", "setting": "[4]", "value": -0.012}, {"measurement": "glycan array binding signal (z-score)", "setting": "[5]", "value": 1.48}, {"measurement": "glycan array binding signal (z-score)", "setting": "[6]", "value": -0.006}, {"measurement": "glycan array binding signal (z-score)", "setting": "[7]", "value": -0.222}, {"measurement": "glycan array binding signal (z-score)", "setting": "[8]", "value": -0.141}, {"measurement": "glycan array binding signal (z-score)", "setting": "[9]", "value": -0.135}, {"measurement": "glycan array binding signal (z-score)", "setting": "[10]", "value": 2.69}, {"measurement": "glycan array binding signal (z-score)", "setting": "[11]", "value": 1.64}, {"measurement": "glycan array binding signal (z-score)", "setting": "[12]", "value": -0.071}, {"measurement": "glycan array binding signal (z-score)", "setting": "[13]", "value": -0.045}, {"measurement": "glycan array binding signal (z-score)", "setting": "[14]", "value": -0.161}, {"measurement": "glycan array binding signal (z-score)", "setting": "[15]", "value": -0.077}, {"measurement": "glycan array binding signal (z-score)", "setting": "[16]", "value": -0.207}, {"measurement": "glycan array binding signal (z-score)", "setting": "[17]", "value": 0.179}, {"measurement": "glycan array binding signal (z-score)", "setting": "[18]", "value": -0.041}, {"measurement": "glycan array binding signal (z-score)", "setting": "[19]", "value": 7.79}, {"measurement": "glycan array binding signal (z-score)", "setting": "[20]", "value": -0.142}, {"measurement": "glycan array binding signal (z-score)", "setting": "[21]", "value": -0.388}, {"measurement": "glycan array binding signal (z-score)", "setting": "[22]", "value": 1.88}, {"measurement": "glycan array binding signal (z-score)", "setting": "[23]", "value": -0.006}, {"measurement": "glycan array binding signal (z-score)", "setting": "[24]", "value": 4.38}, {"measurement": "glycan array binding signal (z-score)", "setting": "[25]", "value": 3.95}, {"measurement": "glycan array binding signal (z-score)", "setting": "[26]", "value": 20.8}, {"measurement": "glycan array binding signal (z-score)", "setting": "[27]", "value": -0.12}, {"measurement": "glycan array binding signal (z-score)", "setting": "[28]", "value": -0.235}, {"measurement": "glycan array binding signal (z-score)", "setting": "[29]", "value": 0.084}, {"measurement": "glycan array binding signal (z-score)", "setting": "[30]", "value": 0.054}]}
